The values below come from the supplement of paper PMC6089552.

This experiment relates to A673/TR/shEF. In words: cell viability (LOESS-normalised, relative to median of negative controls) (log2 ratio); higher = more viable cells (less compound effect), active = hit call of the paper (over 3 MAD below the median). Conditions: treatment time: 72 h. The procedure, abridged: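 For three days, A673/TR/shEF Ewing sarcoma cells in 384-well plates (1,500 per well) were treated with library compounds at two or more concentrations or with DMSO controls, after doxycycline had been added or withheld 24 h beforehand to induce EWS-FLI1 shRNA knockdown. Viability was read by CellTiter-Glo luminescence on an Envision reader. The data were LOESS-corrected per plate, divided by the median of negative controls and log2-transformed.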

Where [1] appears, read: 0.25 µM, library screen: screen1, EWS-FLI1 expression: high (no doxycycline).
The mark [2] stands for this setting: 0.25 µM, library screen: screen1, EWS-FLI1 expression: low (doxycycline-induced shRNA knockdown).
Where [3] appears, read: 2.5 µM, library screen: screen1, EWS-FLI1 expression: high (no doxycycline).
[4] abbreviates: 2.5 µM, library screen: screen1, EWS-FLI1 expression: low (doxycycline-induced shRNA knockdown).
The mark [5] stands for this setting: 0.25 µM, library screen: screen2, EWS-FLI1 expression: high (no doxycycline).
Where [6] appears, read: 0.25 µM, library screen: screen2, EWS-FLI1 expression: low (doxycycline-induced shRNA knockdown).
The mark [7] stands for this setting: 2.5 µM, library screen: screen2, EWS-FLI1 expression: high (no doxycycline).
The mark [8] stands for this setting: 2.5 µM, library screen: screen2, EWS-FLI1 expression: low (doxycycline-induced shRNA knockdown).
Setting [9] is: 0.025 µM, library screen: screen1, EWS-FLI1 expression: high (no doxycycline).
The mark [10] stands for this setting: 0.025 µM, library screen: screen1, EWS-FLI1 expression: low (doxycycline-induced shRNA knockdown).
[11] abbreviates: 25 µM, library screen: screen1, EWS-FLI1 expression: high (no doxycycline).
The mark [12] stands for this setting: 25 µM, library screen: screen1, EWS-FLI1 expression: low (doxycycline-induced shRNA knockdown).

“And” between values parts separate entries of the source, which are not always exact repeats. Equal values may be shown once. Hit rate of the full screen: of about 3,200 compounds, about 300 (9.4%) showed activity. Only a selection was taken, and actives are over-represented in it overall. Unmarked numbers belong to inactive results.

Take `CC(C)=CCOc1c2occc2cc2ccc(=O)oc12`: the “cell viability (log2)” value was 0.059 under setting [1], 0.0156 under setting [2], 0.0916 under setting [3] and -0.0403 under setting [4].
Regarding `Clc1ccc(C(c2ccc(Cl)cc2)C(Cl)(Cl)Cl)cc1`, the “cell viability (log2)” value is, setting by setting: under setting [1], 0.0479; under setting [2], 0.0234; under setting [3], 0.0726; under setting [4], 0.147.
In the case of `CN(C)C(=S)SSC(=S)N(C)C`, the “cell viability (log2)” value by setting is: under setting [1], -2.91 (active); under setting [2], -2.1 (active); under setting [3], -2.99 (active); under setting [4], -2.02 (active).
As to `C[C@]12CC[C@@H](O)C[C@@H]1CC[C@@H]1[C@@H]2CC[C@]2(C)[C@@H](O)CC[C@@H]12`, the “cell viability (log2)” value reads like this: under setting [5], 0.0177; under setting [6], 0.137; under setting [7], 0.141; under setting [8], 0.0662.
Take `COS(C)(=O)=O`: the “cell viability (log2)” value by setting is: under setting [1], 0.0621; under setting [2], 0.0487; under setting [3], 0.0611; under setting [4], -0.0183.
Regarding `O=P(O)(O)Cc1ccccc1`, the “cell viability (log2)” value runs as follows: under setting [9], 0.115; under setting [10], -0.0367; under setting [1], 0.209; under setting [2], -0.089; under setting [3], -0.281 (active); under setting [4], -0.453 (active). The “cell viability (log2)” value under setting [11] is -0.356 (active) and the “cell viability (log2)” value under setting [12] was -1.06 (active).
As to `CC12CCC3C(CC=C4CC(OS(=O)(=O)O)CCC43C)C1CCC2=O` (configuration not stated), the “cell viability (log2)” value is 0.0737 under setting [5], -0.00205 under setting [6], 0.0312 under setting [7] and 0.0129 under setting [8].
In the case of `CC[C@@]1(O)C[C@H](O[C@H]2C[C@H](N(C)C)[C@H](O)[C@H](C)O2)c2c(cc3c(c2O)C(=O)c2c(O)cccc2C3=O)[C@H]1C(=O)OC`, the “cell viability (log2)” value is 0.0584 and -0.0862 under setting [1]; -0.00295 and 0.0558 under setting [2]; -1.99 (active) and -0.594 (active) under setting [3]; -0.405 (active) and -0.193 (active) under setting [4].
Take `CC[C@@]1(O)C[C@H](OC2C[C@@H](N(C)C)C(O)C(C)O2)c2c(cc3c(c2O)C(=O)c2c(O)ccc(O)c2C3=O)[C@H]1C(=O)OC` (some centres not stated): the “cell viability (log2)” value runs as follows: under setting [1], 0.0817; under setting [2], 0.158; under setting [3], -0.221 (active); under setting [4], 0.00788.
Take `CCC1(O)CC(OC2CC(N(C)C)C(O)C(C)O2)c2c(cc3c(c2O)C(=O)c2c(O)cccc2C3=O)C1C(=O)OC` (configuration not stated): the “cell viability (log2)” value (0.025 µM, library screen: screen2, EWS-FLI1 expression: high (no doxycycline)) is -0.0129; the “cell viability (log2)” value (0.025 µM, library screen: screen2, EWS-FLI1 expression: low (doxycycline-induced shRNA knockdown)) is 0.0193; the “cell viability (log2)” value under setting [5] was 0.135; the “cell viability (log2)” value under setting [6] is -0.0369; the “cell viability (log2)” value under setting [7] is -0.409 (active); the “cell viability (log2)” value under setting [8] was -0.0756 (active). Moreover, the “cell viability (log2)” value by setting is: (25 µM, library screen: screen2, EWS-FLI1 expression: high (no doxycycline)) -4.23 (active); (25 µM, library screen: screen2, EWS-FLI1 expression: low (doxycycline-induced shRNA knockdown)) -3.71 (active).
For `Cc1o[nH]c(=O)c1CC(N)C(=O)O` (configuration not stated), the “cell viability (log2)” value is, setting by setting: under setting [5], 0.115; under setting [6], 0.0119; under setting [7], 0.0854; under setting [8], 0.0272.
The matching figures for `COc1ccc2c3c1O[C@H]1C(=O)CC[C@@]4(O)C(C2)N(CC2CC2)CCC314` (some centres not stated): 0.143, 0.0949, -0.028 and 0.00345.
With `C[C@]12CCC3C(CC[C@H]4C[C@@H](Cl)CC[C@]34C)C1CCC2=O` (some centres not stated), the “cell viability (log2)” value is, setting by setting: under setting [1], 0.0861; under setting [2], 0.0822; under setting [3], 0.109; under setting [4], 0.0908.
In the case of `CC1CC(Cl)CCC1C(=O)OC(C)(C)C` (configuration not stated), the “cell viability (log2)” value under setting [1] is -0.0203, the “cell viability (log2)” value under setting [2] is 0.0889, the “cell viability (log2)” value under setting [3] is 0.151 and the “cell viability (log2)” value under setting [4] is 0.103.
The matching figures for `Cn1c(=O)c2c(ncn2CCCl)n(C)c1=O`: 0.086, -0.0151, -0.000593 and 0.00538.
Consider `CC(=O)O[C@H]1C[C@@H](OC(C)=O)C(C)(C)C2C[C@@H](OC(C)=O)[C@]3(C)C(CC[C@@]4(C)[C@H](c5ccoc5)C[C@H]5O[C@]543)[C@]21C` (some centres not stated), for which the “cell viability (log2)” value was 0.134 under setting [1], 0.0408 under setting [2], 0.129 under setting [3] and 0.147 under setting [4].
As for `C[C@@H]1O[C@H](C[N+](C)(C)C)C[C@H]1O`, the “cell viability (log2)” value under setting [5] is 0.143, the “cell viability (log2)” value under setting [6] was 0.0741, the “cell viability (log2)” value under setting [7] is 0.116 and the “cell viability (log2)” value under setting [8] was -0.0161.
For the compound `CCCN(CCC)C1CCc2cccc(O)c2C1` (configuration not stated), the “cell viability (log2)” value is 0.114 under setting [5], 0.0781 under setting [6], 0.143 under setting [7] and 0.0595 under setting [8].
Take `CC(C)c1ccc2c(c1O)CCC1C3=C(CCC21C)C(=O)OC3` (configuration not stated): the “cell viability (log2)” value was 0.0257 under setting [1], 0.104 under setting [2], 0.151 under setting [3] and 0.343 under setting [4].
The matching figures for `CC(C)[C@]12O[C@H]1[C@@H]1O[C@@]13[C@@]1(C)CCC4=C(COC4=O)[C@@H]1C[C@@H]1O[C@@]13C2=O`: -2.66 (active), -3.01 (active), -3.24 (active) and -2.91 (active).
As to `O=C1C(Cl)=C(Cl)C(=O)C(Cl)=C1Cl`, the “cell viability (log2)” value under setting [1] was 0.0885, the “cell viability (log2)” value under setting [2] is 0.0373, the “cell viability (log2)” value under setting [3] is 0.114 and the “cell viability (log2)” value under setting [4] is 0.156.
On to `ClC1C(Cl)C(Cl)C(Cl)C(Cl)C1Cl` (configuration not stated), for which the “cell viability (log2)” value runs as follows: under setting [1], 0.118; under setting [2], 0.0584; under setting [3], 0.159; under setting [4], -0.0362.
Consider `C[N+]1(C)C2CC(OC(=O)[C@H](CO)c3ccccc3)CC1C1OC12` (some centres not stated), for which the “cell viability (log2)” value under setting [5] is 0.208, the “cell viability (log2)” value under setting [6] is 0.126, the “cell viability (log2)” value under setting [7] was 0.131 and the “cell viability (log2)” value under setting [8] is 0.157.
Turning to `CCNC(=O)[C@H]1O[C@@H](n2cnc3c(N)ncnc32)[C@H](O)[C@@H]1O`, the “cell viability (log2)” value was 0.186 under setting [5], 0.0998 under setting [6], 0.0806 under setting [7] and 0.122 under setting [8].
`COc1cccc2c1cc([N+](=O)[O-])c1c(C(=O)O)cc3c(c12)OCO3`: the “cell viability (log2)” value is, setting by setting: under setting [1], 0.0105; under setting [2], 0.00257; under setting [3], -0.209 (active); under setting [4], -0.0027.
With `COc1c2c(cc3c1OCO3)CCN(C)C2`, the “cell viability (log2)” value was 0.00337 under setting [1], -0.0221 under setting [2], 0.133 under setting [3] and 0.0446 under setting [4].
For the compound `CC(N)Cc1c[nH]c2ccccc12` (configuration not stated), the “cell viability (log2)” value by setting is: under setting [5], 0.229; under setting [6], 0.175; under setting [7], 0.0609; under setting [8], 0.105.
Take `CCn1cnc2c(Nc3cccc(Cl)c3)nc(N[C@@H]3CCCC[C@@H]3N)nc21`: the “cell viability (log2)” value is, setting by setting: under setting [5], 0.222; under setting [6], 0.14; under setting [7], -0.199 (active); under setting [8], -0.0222.
As for `C[C@H]1C[C@@H](O)[C@]2(O)[C@@]13CC(=O)OC[C@@]2(C)[C@](C)(O)C(=O)C3`, the “cell viability (log2)” value runs as follows: under setting [1], 0.0914; under setting [2], -0.0111; under setting [3], 0.0806; under setting [4], 0.024.
For the compound `CN[C@@H]1C[C@H]2O[C@@](C)([C@@H]1OC)n1c3ccccc3c3c4c(c5c6ccccc6n2c5c31)C(=O)NC4`, the “cell viability (log2)” value runs as follows: under setting [9], -2.08 (active); under setting [10], -1.86 (active); under setting [1], -3.68 (active); under setting [2], -3.78 (active); under setting [3], -4.25 (active); under setting [4], -4.31 (active). In addition, the “cell viability (log2)” value runs as follows: under setting [11], -4.11 (active); under setting [12], -4.31 (active).
